Measured values: PubChem BioAssay
“And” between values parts separate entries of the source, which are not always exact repeats. Identical values can stand only once.

Legend:
[1] = system: Botulinum neurotoxin type F light chain protease (Clostridium botulinum); experiment: Clostridium botulinum type F light chain protease inhibitors, microsphere substrate cleavage, validation (AID 588459); details: multiplex microsphere protease substrate cleavage assay, flow cytometry; at 10 µM; hits give high values
[2] = target: Botulinum neurotoxin type A (Clostridium botulinum) (UniProt P0DPI0); experiment: BoNT/A light chain protease inhibitors, biochemical, multiplex microsphere flow cytometry, validation set (AID 588460); details: at 10 µM, hits give high values
[3] = target: Lethal factor (Bacillus anthracis) (UniProt P15917); experiment: Bacillus anthracis lethal factor inhibition, microsphere flow cytometry protease assay, validation at 10 µM (AID 588461); details: multiplex microsphere protease cleavage assay, hits give high values

Measured: inhibition

Cc1cc(C)cc(Nc2nc3c([nH]2)c(=O)n(C)c(=O)n3C)c1
inactive: [1] -0.8% | [2] 0.5% | [3] 4.9%

COc1ccc(-c2noc(CCc3ccccc3)n2)cc1
inactive: [1] -8.8% | [2] -1.1% | [3] -11%

O=c1c(-c2ccccc2)c(O)c2cccc3c2n1CCC3
inactive: [1] 3.3% | [2] 0.8% | [3] 10.4%

COc1ccc(O)c(C(=O)/C=C/c2cc3ccccc3o2)c1
inactive: [1] -0.1% | [2] 0% | [3] -3.5%

COc1ccc(N2C(=O)C3C(C2=O)C(C(=O)c2ccccc2)N2CCCC32)cc1 (stereo not drawn)
inactive: [1] 1.6% | [2] -0.2% | [3] -3.5%

COc1cc(OC)cc(C(=O)N[C@@H](CCSC)c2nc3ccccc3[nH]2)c1
inactive: [1] 0.7% | [2] 0.8% | [3] -0.7%

CC(C)C12CN3CC(C(C)C)(CN(C1)C3c1ccccc1)C2O (stereo not drawn)
inactive: [1] 1.7% | [2] 1.2% | [3] 7%

CCN(CC)CCNC(=O)c1ccc(NC(C)=O)cc1
inactive: [1] 3.4% and 3.6% | [2] 1.2% and -1.2% | [3] -6.2% and -1.6%

COc1ccc(NC(=O)Nc2ccc(C(C)C)cc2)cc1
inactive: [1] 2.7% | [2] 1.5% | [3] 5.7%

CC1CCCc2sc3ncn(N)c(=N)c3c21 (stereo not drawn)
inactive: [1] 0.9% | [2] 0.3% | [3] -1.1%

COc1ccc(/C=C2\CCn3c2nc2cc(C(=O)O)ccc2c3=O)cc1OC
inactive: [1] 1.4% | [2] 1% | [3] 8%
